High-throughput results (PubChem)
USP10 block = blocks human USP10 ubiquitin-rhodamine cleavage | Q14694 | purified USP10, Ub-rhodamine fluorescence, 60 min | inhibition, % at 20 µM | 47,000 compounds, 1.1% hits | AID 1645856
USP17 inh = inhibitors of human USP17 deubiquitinase | A8MUK1 | purified USP17, Ub-rhodamine cleavage fluorescence, 3 h | inhibition, % at 50 µM | 47,000 compounds, 6.5% hits | AID 1645855
USP30 inh = blocks human USP30 ubiquitin-rhodamine cleavage; inhibition, % at 25 µM; purified USP30, Ub-rhodamine cleavage fluorescence; Q70CQ3; AID 1645860; 47,000 compounds, 5.3% hits
USP8 inh = blocks human USP8 ubiquitin-rhodamine cleavage. 47,000 compounds, 4.2% hits. P40818. purified USP8, Ub-rhodamine cleavage fluorescence, 30 min. inhibition, % at 20 µM. AID 1645853
Target sequence (P40818 whole entry, looked up): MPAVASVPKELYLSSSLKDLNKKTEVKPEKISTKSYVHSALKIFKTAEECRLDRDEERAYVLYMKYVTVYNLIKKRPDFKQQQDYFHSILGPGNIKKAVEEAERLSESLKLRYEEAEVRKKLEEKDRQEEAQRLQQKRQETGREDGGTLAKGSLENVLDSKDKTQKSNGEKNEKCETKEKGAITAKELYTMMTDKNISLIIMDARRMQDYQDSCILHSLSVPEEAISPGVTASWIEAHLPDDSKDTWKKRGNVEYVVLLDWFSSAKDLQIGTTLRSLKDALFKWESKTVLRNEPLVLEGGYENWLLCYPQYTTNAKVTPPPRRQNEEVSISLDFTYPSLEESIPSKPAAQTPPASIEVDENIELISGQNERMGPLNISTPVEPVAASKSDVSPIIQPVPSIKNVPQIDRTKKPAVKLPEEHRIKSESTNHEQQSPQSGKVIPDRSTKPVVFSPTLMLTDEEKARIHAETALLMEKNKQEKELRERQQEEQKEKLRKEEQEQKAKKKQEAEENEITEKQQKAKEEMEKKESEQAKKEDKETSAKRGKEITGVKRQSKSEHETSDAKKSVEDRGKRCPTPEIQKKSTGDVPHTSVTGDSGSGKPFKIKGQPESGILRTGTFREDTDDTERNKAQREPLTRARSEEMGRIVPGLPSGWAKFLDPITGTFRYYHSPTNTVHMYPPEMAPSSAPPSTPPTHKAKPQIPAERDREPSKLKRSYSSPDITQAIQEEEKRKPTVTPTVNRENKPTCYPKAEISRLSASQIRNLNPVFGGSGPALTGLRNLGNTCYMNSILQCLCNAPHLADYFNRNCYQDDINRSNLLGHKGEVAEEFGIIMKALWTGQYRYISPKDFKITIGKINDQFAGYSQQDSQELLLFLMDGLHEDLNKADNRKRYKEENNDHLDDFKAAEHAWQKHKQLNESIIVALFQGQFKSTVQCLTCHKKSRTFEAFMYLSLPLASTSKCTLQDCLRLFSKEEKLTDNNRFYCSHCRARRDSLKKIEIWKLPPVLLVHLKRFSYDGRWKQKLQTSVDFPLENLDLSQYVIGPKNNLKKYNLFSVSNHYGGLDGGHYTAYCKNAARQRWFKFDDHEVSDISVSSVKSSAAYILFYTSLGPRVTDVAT
USP28 block = inhibitors of human USP28 deubiquitinase. 47,000 compounds, 3% hits. inhibition, % at 25 µM. purified USP28, Ub-rhodamine cleavage fluorescence, 30 min
An asterisk follows results filed as active; nt = not tested or not shown. This is a sample that favours compounds with a hit; in the whole collection about 13% have one here. Rule as the data show it: active = inhibition above about 30%; inactive = the rest.

SMILES	USP10 block	USP17 inh	USP30 inh	USP8 inh	USP28 block
O=C(Nc1nc2ccccc2nc1N1CCCC1)c1ccncc1	-6	-50	-108	-6	-8
CC1CC(=O)N(Cc2ccc([N+](=O)[O-])cc2)c2ccccc2S1 (stereo not drawn)	4	-8	33*	-113	62*
O=C(NC1CCCC1)c1cnc2sc3c(n2c1=O)CCCC3	0	-35	-1	1	-4
O=C1NCCCn2nc(C3CCN(C(=O)C45CC6CC(CC(C6)C4)C5)CC3)cc21	0	10	20	12	10
Cn1nc(Cl)c(Cl)c1Oc1ccc(S(=O)(=O)Nc2ccc(Oc3ccc(C(F)(F)F)cn3)c(Cl)c2)cc1	69*	3	-5	16	0
Cc1nc(Nc2ncccn2)cc(C2CCCN2)n1 (stereo not drawn)	-1	4	16	-17	30*
CC(C)NC(=O)c1ccc2c(c1)nc1n2CCN(Cc2ccco2)C1	-4	-23	-41	-3	-22
CS(=O)(=O)n1nc(NCc2ccc(F)cc2)nc1NCc1ccc(F)cc1	3	0	3	6	4
CCOc1ccc(NS(=O)(=O)c2ccc(NC(=O)COc3ccccc3C)cc2)cc1	17	23	43*	19	11
Nc1nc(N)c2ncc(C(F)(F)F)cc2n1	2	14	13	12	4
CC(CCc1ccccc1)NC(=O)C(=O)c1cn(CC(=O)N2CCOCC2)c2ccccc12 (stereo not drawn)	-2	44*	50*	1	9
O=S(=O)(Nc1ccccc1-c1ccccc1)c1ccccc1F	10	16	20	17	15
COc1ccc(-c2nc(C3CC3)nc3c2CCNCC3)cc1	-1	-14	17	1	-9
O=C(Nc1ccnn1C1CCN(Cc2ccc3cccc(F)c3n2)CC1)C1CC1	-6	-25	-65	-15	-16
CN(Cc1ccc2c(c1)OCO2)C(=O)c1nc(-c2ccccc2)n(-c2ccccc2)n1	5	20	15	-49	28
Cn1nc(C2CCN(C(=O)Cc3cccc(F)c3)CC2)c2nccnc21	-2	34*	-9	82*	7
CC(=O)Nc1ccc(NC(=O)C2CCC(CNS(=O)(=O)c3ccc(F)cc3)CC2)cc1 (stereo not drawn)	10	9	31*	25	18
Cc1ccc(CNC(=O)c2c(O)c3ccccc3[nH]c2=O)cc1	12	23	21	40*	12
C[C@]12CN(Cc3cccc4cccnc34)C[C@H]1NC(=O)c1ccccc1C2=O	0	18	-5	44*	0
Cc1cc(Cl)ccc1OCC(=O)Nc1ccccc1	2	14	-3	0	-6
CC(Oc1ccc2c3c(c(=O)oc2c1)CCCC3)C(=O)NCC(=O)N1CC[C@@]2(O)CCCC[C@H]2C1 (stereo partly drawn)	-4	-1	10	7	5
CCn1cc(S(=O)(=O)N2CCOC(c3cccc(-c4cncnc4)n3)C2)c(C)n1 (stereo not drawn)	-4	0	-14	0	-2
CCC(=O)Nc1cccnc1-c1ccc(C(=O)Nc2ccc3c(c2)OCO3)cc1	13	nt	5	75*	40*
O=c1c2cc([N+](=O)[O-])ccc2nc(CN2CCC(Cc3ccccc3)CC2)n1-c1ccccc1F	0	-6	-31	-75	-1
CS(=O)(=O)N1CCCc2cc(C(=O)Nc3ccc(Oc4ccccc4)cc3)ccc21	8	-14	-18	5	54*
SMILES	USP10 block	USP17 inh	USP30 inh	USP8 inh	USP28 block
Cc1cc(O)cc2oc3cc(O)cc(O)c3c(=O)c12	-1	-53	-8	-23	13
O=C(COC(=O)c1ccc2ncsc2c1)Nc1ccccc1F	3	61*	0	-25	2
COc1ccc(C2CCCCCN2C(=O)Cn2cncn2)cc1 (stereo not drawn)	-2	9	-1	8	0
Cc1nc(SCC(=O)Nc2cccc3ccccc23)c2oc3ccccc3c2n1	1	31*	42*	27	25
O=C(CC1CCCC1)Nc1ccc(N2CCN(c3ccccc3)C2=O)nc1	4	8	9	-4	1
Cc1ccccc1CSCC(=O)Nc1ccc2[nH]c(=O)[nH]c2c1	10	45*	42*	0	32*
